Consider 25 compounds from PubChem BioAssay (NCATS).

Molecules are shown by their SMILES. Records with an inconclusive call do not appear. The source made the active and inactive calls. The call rests on the fitted dose curve; in most records, active means well fitted inhibition curve with a large enough effect; inconclusive means small, poorly fitted or top-dose-only effect; inactive means flat fitted curve, though single readings scatter.
Further: nearly all actives have a fitted effect of over 70% in size.
Potency means the concentration at half of the fitted maximal effect.

One assay deals with Zika virus NS2B-NS3 protease (linked construct). In words: Confirmatory screen NINDS AMC qHTS for Zika virus inhibitors (AID 1347152). To be noted: Purified linked NS2B-NS3, AMC substrate fluorescence; series mostly up to 56.6 µM. Summed up:
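Linked NS2B-NS3 protease, 1 nM, in 10 mM Tris-HCl pH 8.0, 0.01% Tween 20; compounds preincubated 15 min at room temperature. Nle-KRR-AMC 10 microM (Km 18.3 µM); 15-min fluorescence change (340/450 nm) fitted to 4-parameter Hill.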
For orientation: In qHTS, concentration-response curves come from the screen itself.
In the case of `CC1(C)CCC(C)(C)c2cc3c(cc21)Sc1ccccc1N=C3c1ccc(C(=O)O)cc1`, the Potency was 7.84 µM (active).

With `O=C(O)c1cc(O)c2cccc(O)c2c1O[C@@H]1O[C@H](CO)[C@@H](O)[C@H](O)[C@H]1O`, the Potency was 30.6 µM (active).

`CCOc1c2c(c(OCC)c3ccccc13)C(=O)N(c1ccc(CC(=O)NS(=O)(=O)c3ccccc3)cc1)C2`: the Potency is 44.1 µM (active).

A further assay has as its system Zika virus NS2B-NS3 protease (unlinked complex). The experiment in a line: Confirmatory screen GU AMC qHTS for Zika virus inhibitors (AID 1347153).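 Further: enzyme at 25 nM with substrate at 10 µM below its Km of 18.3 µM.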 The note with it: Recombinant NS2B-NS3 protease, AMC substrate fluorescence. The essentials: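 Compounds were preincubated 15 min at room temperature with 25 nM noncovalent NS2B-NS3 protease at pH 8.0; AMC substrate added at 10 microM and 15-min fluorescence gain (340/450 nm) converted to percent inhibition, fitted 4-parameter.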
Regarding `COc1cccc(-n2nc(C(=O)O)cc2-c2ccc(C3CCCCC3)c(Cl)c2)c1`, the Potency was 12.4 µM (active).

`O=C(O)c1ccc(CCCc2ccc(OCCc3ccc(F)cc3)cc2)o1`: the Potency is 49.4 µM (active).

Turning to `O=C(/C=C/c1c(C(=O)O)[nH]c2cc(Cl)cc(Cl)c12)Nc1ccccc1`, the Potency is 44.1 µM (active).

With `CC(C)C(=O)c1cn(CC(=O)COc2ccc(Oc3ccccc3)cc2)c2ccc(C(=O)O)cc12`, the Potency was 44.1 µM (active).

For the compound `O=C(O)c1cnn(-c2nc3cc(OC(F)(F)F)c(Cl)cc3[nH]2)c1`, the Potency is 32 µM (active).

As to `CC(=O)O[C@@H]1C[C@]2(C)[C@@]3(CCC4[C@@]5(C)CC[C@H](O[C@@H]6O[C@H](C(=O)O)[C@@H](O)[C@H](O[C@@H]7O[C@H](CO)[C@H](O)[C@H](O)[C@H]7O[C@@H]7O[C@@H](C)[C@H](O)[C@@H](O)[C@H]7O[C@@H]7OC[C@](O)(CO)[C@H]7O)[C@H]6O[C@@H]6O[C@H](CO)[C@H](O)[C@H](O)[C@H]6O)C(C)(C)C5CC[C@]42C)O[C@@H](O)[C@]12C3CC(C)(C)[C@@H](OC(=O)/C=C/c1ccc(O)c(O)c1)[C@@H]2OC(=O)/C=C/c1ccccc1` (some centres not stated), the Potency was 7.42 µM (active).

On to `O=S(=O)(O)c1ccc2c(N=Nc3ccc(S(=O)(=O)O)c4ccccc34)c(O)c(S(=O)(=O)O)cc2c1`, for which the Potency is 31.2 µM (active).

Turning to `O=C(O)c1cc(O)c2cccc(O)c2c1O[C@@H]1O[C@H](CO)[C@@H](O)[C@H](O)[C@H]1O`, the Potency is 30.6 µM (active).

As to `CCOc1c2c(c(OCC)c3ccccc13)C(=O)N(c1ccc(CC(=O)NS(=O)(=O)c3ccccc3)cc1)C2`, the Potency is 44.1 µM (active).

Test system in the next assay: not listed separately
The experiment in a line: Confirmatory screen GU Rhodamine qHTS for Zika virus inhibitors qHTS (AID 1347157). To be noted: purified enzyme assay, Rhodamine110 substrate fluorescence, 15 min. The essentials:
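In dose–response format, inhibition of unlinked protease (25 nM) was measured with 1.5 microM bis-peptide Rhodamine110 substrate. Aprotinin served as the intraplate control.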
As to `CCOc1ccc(-c2ccc(Cn3c(CC(C)(C)C(=O)O)c(SC(C)(C)C)c4cc(OCc5ccc(C)cn5)ccc43)cc2)cn1`, the Potency is 1.75 µM (active).

Regarding `OC[C@H]1O[C@@H](Oc2ccc(O)c3cccc(O)c23)[C@H](O)[C@@H](O)[C@@H]1O`, the Potency was 4.85 µM (active).

`COc1cccc(-n2nc(C(=O)O)cc2-c2ccc(C3CCCCC3)c(Cl)c2)c1`: the Potency is 2.21 µM (active).

Turning to `C=C1CC23CCC4[C@@](C)(CCC[C@@]4(C)C(=O)O)C2CCC1C3` (some centres not stated), the Potency was 39.3 µM (active).

With `O=C(O)c1ccc(CCCc2ccc(OCCc3ccc(F)cc3)cc2)o1`, the Potency was 3.12 µM (active).

In the case of `O=C(/C=C/c1c(C(=O)O)[nH]c2cc(Cl)cc(Cl)c12)Nc1ccccc1`, the Potency is 2.78 µM (active).

Regarding `CC1(C)CC[C@]2(C(=O)O[C@@H]3O[C@H](CO)[C@@H](O)[C@H](O)[C@H]3O)CC[C@]3(C)C(=CCC4[C@@]5(C)C[C@@H](O)[C@H](O)[C@@](C)(CO)C5CC[C@]43C)C2C1` (some centres not stated), the Potency was 11.7 µM (active).

Take `CC(C)C(=O)c1cn(CC(=O)COc2ccc(Oc3ccccc3)cc2)c2ccc(C(=O)O)cc12`: the Potency was 8.79 µM (active).

With `CCCCS(=O)(=O)Nc1ncnc(OCCOc2ncc(Br)cn2)c1-c1ccc(Br)cc1`, the Potency is 22.1 µM (active).

With `CC12CCC3C(C)(C)C(O)CCC3(C)C1Cc1c(oc(C(=O)O)cc1=O)O2` (configuration not stated), the Potency is 24.3 µM (active).

As to `O=C(O)c1cnn(-c2nc3cc(OC(F)(F)F)c(Cl)cc3[nH]2)c1`, the Potency is 12.7 µM (active).

In the case of `Cc1nn(C)c(COc2ccc(N3CCN(S(=O)(=O)N(C)C)CC3)cc2)c1-c1cccc2c(CCCOc3cccc4ccccc34)c(C(=O)O)n(CCN3CCOCC3)c12`, the Potency is 1.75 µM (active).

Take `CC(=O)O[C@@H]1C[C@]2(C)[C@@]3(CCC4[C@@]5(C)CC[C@H](O[C@@H]6O[C@H](C(=O)O)[C@@H](O)[C@H](O[C@@H]7O[C@H](CO)[C@H](O)[C@H](O)[C@H]7O[C@@H]7O[C@@H](C)[C@H](O)[C@@H](O)[C@H]7O[C@@H]7OC[C@](O)(CO)[C@H]7O)[C@H]6O[C@@H]6O[C@H](CO)[C@H](O)[C@H](O)[C@H]6O)C(C)(C)C5CC[C@]42C)O[C@@H](O)[C@]12C3CC(C)(C)[C@@H](OC(=O)/C=C/c1ccc(O)c(O)c1)[C@@H]2OC(=O)/C=C/c1ccccc1` (some centres not stated): the Potency was 3.32 µM (active).

Take `CC(C)C1=CCC(C)(O)C(OC2OC(CO)C(O)C(O)C2O)C1` (configuration not stated): the Potency was 27.3 µM (active).

Turning to `CC(C)c1cc2c(c(O)c1O[C@@H]1O[C@H](CO)[C@@H](O)[C@H](O)[C@H]1O)CC1(O)CCC(O)C(C)(C)C1CC2` (some centres not stated), the Potency is 17.1 µM (active).

On to `N#CC1C(=O)Nc2scc(-c3ccc(-c4ccccc4O)cc3)c2C1=O` (configuration not stated), for which the Potency was 3.93 µM (active).

Consider `NCc1ccc(OCCCc2sc(-c3ccc4c(c3)/C(=N/Nc3nc5ccccc5s3)CCC4)nc2C(=O)O)cc1`, for which the Potency is 13.9 µM (active).

For `O=S(=O)(O)c1ccc2c(N=Nc3ccc(S(=O)(=O)O)c4ccccc34)c(O)c(S(=O)(=O)O)cc2c1`, the Potency was 10 µM (active).

In the case of `Nc1c(N=Nc2ccc(-c3ccc(N=Nc4cc(S(=O)(=O)O)c5ccccc5c4N)cc3)cc2)cc(S(=O)(=O)O)c2ccccc12`, the Potency is 2.51 µM (active).

As for `CC(=O)c1c(C)cc(O)cc1O[C@@H]1O[C@H](CO)[C@@H](O)[C@H](O)[C@H]1O`, the Potency is 30.6 µM (active).

`CC1(C)CCC(C)(C)c2cc3c(cc21)Sc1ccccc1N=C3c1ccc(C(=O)O)cc1`: the Potency was 1.56 µM (active).

Regarding `O=S(=O)(O)c1cc(O)c2c(N=Nc3ccc(Nc4ccccc4)c4c(S(=O)(=O)O)cccc34)cc(S(=O)(=O)O)cc2c1`, the Potency was 2.82 µM (active).

Take `O=C(O)c1cc(O)c2cccc(O)c2c1O[C@@H]1O[C@H](CO)[C@@H](O)[C@H](O)[C@H]1O`: the Potency is 10.9 µM (active).

Take `CC1C/C=C/C=C\CCCCC(O)C/C=C/C(=O)O1` (configuration not stated): the Potency was 44.1 µM (active).

Turning to `CCOc1c2c(c(OCC)c3ccccc13)C(=O)N(c1ccc(CC(=O)NS(=O)(=O)c3ccccc3)cc1)C2`, the Potency is 4.94 µM (active).
